The values that follow come from PubChem BioAssay (Tox21).

Molecules are shown by their SMILES. A number with no mark means an inactive call. Inconclusive results are not listed. The source made the active and inactive calls. Unless noted, the call rests on the fitted dose curve; in most records, active means well fitted curve in the direction sought with a large enough effect in the repeat runs; inconclusive means weak or mixed curves; inactive means no such curve, though single readings can be large; an effect the other way counts as inactive or inconclusive.

Assay [1] is described as follows: qHTS assay for small molecules that induce genotoxicity in human embryonic kidney cells expressing luciferase-tagged ATAD5 (AID 651632). Further: nearly all actives have a fitted effect of over 15% in size. Put shortly: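 DMSO vehicle served as the control. HEK293T reporter cells, 16 hr at 37C, then 30 min Amplite at room temperature; ATAD5 induction is measured as luciferase activity.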
Assay [2] in a line: qHTS assay for small molecule agonists of the p53 signaling pathway - cell viability (AID 651633; calls by dose curve; further: nearly all actives have a fitted effect of over 30% in size; further: potency means the concentration at half of the fitted maximal effect). The procedure, abridged:
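p53RE-bla cells were treated with compound for 16 hours at 37 C. Cytotoxicity was then measured as CellTiter-Glo luminescence after 30 min at room temperature.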

Assay [3] is described as follows: qHTS assay for small molecules that induce genotoxicity in human embryonic kidney cells expressing luciferase-tagged ATAD5 - cell viability (AID 651634; calls by dose curve; further: nearly all actives have a fitted effect of over 25% in size). Put shortly:
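Here HEK293T cells with the ATAD5 luciferase reporter are incubated with test compounds for 15.5 hr, and cytotoxicity is then gauged by measuring protease activity in live cells using fluorescence.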

Assay [4] can be described thus: qHTS assay for small molecule disruptors of the mitochondrial membrane potential - cell viability (AID 720634; calls by dose curve;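 further: human HepG2 liver cancer cells; series mostly up to about 83 µM; nearly all actives have a fitted effect of over 20% in size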). The procedure, abridged: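 Viability of HepG2 cells is scored from ATP content by luminescence; cells are exposed to compound for 1 hr at 37 C and 5% CO2, then dosed with m-MPI dye before the CellTiter-Glo reagent.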
Assay [5] can be described thus: qHTS assay for small molecule disruptors of the mitochondrial membrane potential (AID 720635). Further: potency means the concentration at half of the fitted maximal effect. Put shortly:
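HepG2 cells exposed to compound 1 hr at 37C, then Mito-MPS dye 30 min. Ratio read of aggregate (540/590 nm) versus monomer (490/535 nm) fluorescence.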

A short description of assay [6]: qHTS assay to test for compound auto fluorescence at 590 nm (red) in HepG2 cells (AID 720674). Put shortly:
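Seeding: 2,000 HepG2 cells/well, MEM/10% FBS, overnight 37 C. Dosing: compound vs DMSO. Incubation: 1 hr, 37 C, 5% CO2. Read: fluorescence 540 ex/590 em, Rose Bengal sodium as red reference.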

Assay [7] in a line: qHTS assay to test for compound auto fluorescence at 460 nm (blue) in HEK293 cells (AID 720678). Put shortly: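 Cells were seeded and left to adhere for 4-5 hr at 37C. Compounds were then pin-transferred. After an overnight incubation at 37C under 5% CO2, intrinsic fluorescence at 405/460 nm was measured and referenced to triamterene.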
The nature of assay [8]: qHTS assay to test for compound auto fluorescence at 590 nm (red) in HEK293 cells (AID 720679). The procedure, abridged:
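Each well held 2,000 HEK293 cells in medium containing 10% dialyzed FBS. Following 4-5 hr attachment at 37C, 23 nL test compound or DMSO was added; plates sat overnight, and red fluorescence (540/590nm) was recorded.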

The nature of assay [9]: qHTS assay to test for compound auto fluorescence at 535 nm (green) in HEK293 cells (AID 720680).
Assay [10] is described as follows: qHTS assay to test for compound auto fluorescence at 460 nm (blue) in HEK293 cell free culture (AID 720681). The procedure, abridged:
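Compounds were added to cell-free DMEM with 10% FBS and fluorescence read directly. The blue channel used 405 nm excitation and 460 nm emission, with triamterene as the reference fluorophore.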

Assay [11] in a line: qHTS assay to test for compound auto fluorescence at 535 nm (green) in HEK293 cell free culture (AID 720682). The procedure, abridged: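 DMEM + 10% FBS, cell-free; cpd or DMSO pinned in; Ex485/Em535 read; output as fluorescein-equivalent signal.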
The nature of assay [12]: qHTS assay to test for compound auto fluorescence at 590 nm (red) in HepG2 cell free culture (AID 720684). Put shortly:
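Rose Bengal sodium served as the reference for red signal. Test compounds were dispensed into serum-containing MEM (10% FBS) without cells, and plates were read at 540/590 nm.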

Assay [13] can be described thus: qHTS assay to test for compound auto fluorescence at 460 nm (blue) in HepG2 cell free culture (AID 720685). Put shortly:
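Cell-free plates of MEM plus 10% FBS received 23 nL compound or DMSO vehicle; blue-channel (405/460 nm) intensity scored against triamterene as reference fluorophore.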

Assay [14] in a line: qHTS assay to test for compound auto fluorescence at 535 nm (green) in HepG2 cell free culture (AID 720686).
Assay [15] can be described thus: qHTS assay to test for compound auto fluorescence at 460 nm (blue) in HepG2 cells (AID 720687). Put shortly:
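HepG2 cells in MEM with 10% FBS, attached overnight at 37 C, were exposed to compound or DMSO for 1 hr at 37 C, 5% CO2. Blue fluorescence was read at 405/460 nm, with triamterene as reference fluorophore.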

Assay [16] addresses Glucocorticoid receptor (Homo sapiens) (UniProt P04150). Description: qHTS assay to identify small molecule agonists of the glucocorticoid receptor (GR) signaling pathway (AID 720691; active means well fitted activation curve with a large enough effect in the signal ratio in the repeat runs, not every such curve was filed as active; the % refers to the signal ratio). The procedure, abridged:
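Compounds in DMSO, alongside positive controls, were added to GR-bla HeLa reporter cells and incubated 18 h at 37 C; GRE-driven beta-lactamase was detected by fluorescence after 2 h with FRET substrate at room temperature.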

Assay [17] shares this target. The assay can be described thus: qHTS assay to identify small molecule antagonists of the glucocorticoid receptor (GR) signaling pathway (AID 720692; active means well fitted inhibition curve with a large enough effect in the signal ratio in the repeat runs, not every such curve was filed as active; the % refers to the signal ratio; further: potency means the concentration at half of the fitted maximal effect). Put shortly: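 In a 1536-well cell format, compounds were added 4 h after seeding GR-bla HeLa cells, together with dexamethasone at 5 nM final; reporter activity was measured by FRET-substrate fluorescence following 18 h at 37 C.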

A short description of assay [18]: qHTS assay for small molecule agonists of the p53 signaling pathway (AID 651631; calls by dose curve; further: potency means the concentration at half of the fitted maximal effect; nearly all actives have a fitted effect of over 15% in size). Put shortly: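 Testing took place in human colorectal HCT-116 cells with stable p53RE-driven beta-lactamase. After 16 h of compound exposure at 37 °C, a FRET substrate was added and fluorescence recorded 2 h later.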
The nature of assay [19]: qHTS assay to test for compound auto fluorescence at 535 nm (green) in HepG2 cells (AID 720675).
Assay [20] can be described thus: qHTS assay to test for compound auto fluorescence at 590 nm (red) in HEK293 cell free culture (AID 720683). Put shortly:
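Cell-free wells of DMEM with 10% FBS received compound, and intrinsic fluorescence was read at excitation/emission 540/590 nm. Values expressed as equivalence to Rose Bengal sodium.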

Glucocorticoid receptor (Homo sapiens), sequence (P04150 whole entry, looked up): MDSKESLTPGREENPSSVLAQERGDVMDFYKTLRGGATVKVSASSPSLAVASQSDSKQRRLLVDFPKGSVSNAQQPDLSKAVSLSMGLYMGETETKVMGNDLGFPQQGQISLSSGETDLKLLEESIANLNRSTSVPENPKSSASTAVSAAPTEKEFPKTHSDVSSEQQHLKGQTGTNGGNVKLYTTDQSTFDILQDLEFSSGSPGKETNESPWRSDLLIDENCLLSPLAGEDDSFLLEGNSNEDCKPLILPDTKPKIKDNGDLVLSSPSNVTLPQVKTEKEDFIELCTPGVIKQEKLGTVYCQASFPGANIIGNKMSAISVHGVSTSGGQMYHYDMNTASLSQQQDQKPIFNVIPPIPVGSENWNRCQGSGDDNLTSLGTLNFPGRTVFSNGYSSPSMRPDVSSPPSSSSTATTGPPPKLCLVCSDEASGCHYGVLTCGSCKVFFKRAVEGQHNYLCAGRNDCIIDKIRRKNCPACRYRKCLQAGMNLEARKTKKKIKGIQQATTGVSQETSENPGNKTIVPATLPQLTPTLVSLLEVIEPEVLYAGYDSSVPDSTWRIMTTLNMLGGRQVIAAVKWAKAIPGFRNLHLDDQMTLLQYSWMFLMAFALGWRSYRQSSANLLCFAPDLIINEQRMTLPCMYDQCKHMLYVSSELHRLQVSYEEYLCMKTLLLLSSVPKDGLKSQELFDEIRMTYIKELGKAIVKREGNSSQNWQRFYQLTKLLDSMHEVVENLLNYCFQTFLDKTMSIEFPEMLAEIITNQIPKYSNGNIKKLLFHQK

On to `O=C(OC(=O)c1ccccc1)c1ccccc1`, for which the Potency entry in assay [1], in [2], in [3], in assay [4], in assay [5] and in assay [7] was “inactive” throughout. In addition, the Potency result in assay [10], in [13], in [15], in [16] and in [17] was “inactive” in each case. Moreover, the result in assay [6], in assay [8], in assay [9], in assay [11], in assay [12] and in assay [14] was inactive.

Take `C=CC(=O)OCC1CC2CC1C1CCC(COC(=O)C=C)C21` (stereo not drawn): the Potency in assay [18] was 54.5 µM (active). For the same compound, the Potency result in [4], in assay [7], in assay [10], in [13] and in assay [15] was “inactive” in each case. The compound was classed as inactive in assay [6], in assay [19], in [8], in assay [9], in [11] and in assay [20]. The result in [12] and in assay [14] was inactive.

As for `Nc1nnc(-c2ccc([N+](=O)[O-])o2)o1`, the Potency result in assay [1], in assay [2], in [3], in assay [4], in assay [7] and in assay [10] was “inactive” throughout. Moreover, the Potency result in assay [13], in [15] and in [16] was “inactive” throughout. In addition, the Potency in [5] is 61.1 µM (active). The compound was called inactive in assay [6], in assay [19], in assay [9], in assay [11], in assay [20] and in assay [12]. In addition, the outcome in assay [14] was inactive.

For the compound `CN(C)CCN1C(=O)c2ccccc2N(C)c2ccccc21`, the Potency result in [1], in [2], in [3], in assay [4], in [7] and in assay [10] was “inactive” in each case. Also, the Potency result in [13] and in assay [15] was “inactive” throughout. Moreover, the compound was classed as inactive in [6], in assay [19], in assay [8], in [9], in assay [11] and in assay [20]. The outcome in assay [12] and in [14] was inactive.

Regarding `COc1ccccc1N1CCN(CC(O)COc2cccc3ccccc23)CC1` (stereo not drawn), the Potency entry in [1], in assay [2], in assay [3], in [4], in [7] and in assay [10] was “inactive” in each case. For the same compound, the Potency result in assay [13], in assay [15] and in assay [16] was “inactive” in each case. For the same compound, the compound was classed as inactive in assay [6], in assay [19], in assay [8], in assay [9], in assay [20] and in [12]. Further, the result in assay [14] was inactive.

Regarding `CCCCCCCCCCCCCCN(CCO)CCO`, the Potency entry in assay [1], in [3], in [4], in assay [7], in assay [10] and in [13] was “inactive” throughout. Further, the Potency result in [15] was “inactive”. Moreover, the Potency in assay [2] was 48.6 µM (active); in [17] it was 19.5 µM (active). In addition, the outcome in [6], in assay [19], in assay [8], in [9], in [11] and in assay [20] was inactive. Moreover, the call in [12] and in assay [14] was inactive.

As for `CCN(CC)CCNC(=O)COc1ccc(OC)cc1`, the Potency entry in assay [1], in [2], in assay [3], in assay [4], in [5] and in assay [7] was “inactive” in each case. Moreover, the Potency result in [10], in assay [13], in assay [15], in [16] and in [17] was “inactive” throughout. In addition, the outcome in assay [6], in assay [19], in assay [9], in assay [20] and in assay [12] was inactive.
